# Data taken from PubChem BioAssay (Tox21).
# Values without a mark were called inactive. Inconclusive results are not listed. The source made the active and inactive calls. Calls come from the whole dose curve; as a rule, active = well fitted curve in the direction sought with a large enough effect in the repeat runs; inconclusive = weak or mixed curves; inactive = no such curve, though single readings can be large; an effect the other way counts as inactive or inconclusive.
# Assay: qHTS RealTime-Glo MT Cell Viability Assay in HEK293 cells - 32 hour (AID 1224868); note: potency is the fitted concentration of half-maximal effect; for activity change, negative = cytotoxic: top concentration of the series differs between compounds
# Settings: RealTime-Glo luminescence; series mostly up to 76.8 µM; activity change, negative = cytotoxic: at the top concentration
# Summary of the method: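 Homogeneous bioluminescent viability format in HEK293 cells (600 cells/well). Following 5 h at 37 C/5% CO2, 23 nL compound was pintooled; the signal was measured repeatedly during 40 h incubation.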
# % is set by controls: 0 for no effect and ±100 for the full control effect.
# Note: nearly all actives have a fitted effect of over 50% in size.
SMILES,"activity change, negative = cytotoxic",Potency
O=C1c2ccccc2C(=O)c2ccccc21,15.3% [at 15.8 µM],
Clc1ccccc1N1CCNCC1,-1.09% [at 35.3 µM],
CC(C)(C)NCC(O)c1cc(Cl)c(N)c(Cl)c1 (configuration not stated),-0.696% [at 35.3 µM],
Nc1ccccc1Cl,3.51%,
Nc1cc(Cl)ccc1O,-10%,
COc1ncc(F)c2nc(S(=O)(=O)Nc3c(F)cccc3F)nn12,2.11% [at 35.3 µM],
CN(N=O)C(N)=O,10.4%,
CCCCCCBr,13.7%,
ClC(Cl)Br,14.8%,
CC(C)CC#N,2.35%,
N#CC(O)c1ccccc1 (configuration not stated),14.4%,
COC(=O)C(c1ccccc1)C1CCCCN1 (configuration not stated),2.45%,
C=C(C)CN(CC)c1c([N+](=O)[O-])cc(C(F)(F)F)cc1[N+](=O)[O-],2.71%,
Nc1c(Br)cc([N+](=O)[O-])cc1[N+](=O)[O-],-8.47%,
CNCC(=O)c1ccc(O)c(O)c1,0.99% [at 35.3 µM],
CS(=O)(=O)c1cc(C(F)(F)F)ccc1C(=O)c1cnoc1C1CC1,-0.113%,
COC(=O)C(C)Oc1ccc(Oc2ccc(Cl)cc2Cl)cc1 (configuration not stated),-15.9%,

SMILES,"activity change, negative = cytotoxic",Potency
Nc1cnn(-c2ccccc2)c(=O)c1Cl,19.7%,
CCCSC(=O)N(CCC)CCC,4.01%,
CC(C(=O)c1ccccc1)N(C)C (configuration not stated),1.64% [at 35.3 µM],
CCCCOC(=O)[C@@H](C)Oc1ccc(Oc2ccc(C#N)cc2F)cc1,,21.7 µM (active)
NC(=O)O,3.4%,
CCCSP(=O)(OCC)Oc1ccc(Br)cc1Cl (configuration not stated),-4.56% [at 35.3 µM],
COC(=O)c1c(C(F)F)nc(C(F)(F)F)c(C2=NCCS2)c1CC(C)C,-13.8%,
COc1ccc(C(=O)N2CCCC2=O)cc1,-7.12% [at 35.3 µM],
ClC(Cl)C(Cl)Cl,-0.433%,
O=[N+]([O-])c1ccc(CBr)cc1,16.7%,
COC(=O)C1=CCCN(C)C1,5.43% [at 35.3 µM],
CCC1(c2ccccc2)C(=O)N=C(O)NC1=O (configuration not stated),6.06%,
CNNC,-5.8%,
CNC(=O)Oc1c(C(C)(C)C)cc(C)cc1C(C)(C)C,1.49%,
Cc1ncc(CNC(=O)N(CCCl)N=O)c(N)n1,12.5% [at 35.3 µM],
CCC#N,0.608%,
O=[N+]([O-])c1ccc2c3c(cccc13)CC2,0.909%,

# Assay: A CellTox Green Cytotoxicity Assay to monitor cytotoxicity in HEK293 cells - 0 hour (AID 1224869)
# Settings: CellTox Green fluorescence; series mostly up to 76.8 µM; cytotoxicity: at the top concentration
# Summary of the method: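 Real-time, in one plate: 600 HEK293 cells/well with dead-cell DNA dye, pinned compound after 5 h, 37 C incubation over 40 h; viable cells give no appreciable fluorescence.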
row,SMILES,cytotoxicity
1,O=C1c2ccccc2C(=O)c2ccccc21,6.35% [at 15.8 µM]
2,Clc1ccccc1N1CCNCC1,-15% [at 35.3 µM]
3,CC(C)(C)NCC(O)c1cc(Cl)c(N)c(Cl)c1 (configuration not stated),15.9% [at 35.3 µM]
4,Nc1ccccc1Cl,0.512%
5,Nc1cc(Cl)ccc1O,-3.62%
6,COc1ncc(F)c2nc(S(=O)(=O)Nc3c(F)cccc3F)nn12,9.25% [at 35.3 µM]
7,CN(N=O)C(N)=O,-3.89%
8,CCCCCCBr,-1.23%
9,ClC(Cl)Br,-0.909%
10,CC(C)CC#N,-1.95%
11,COC(=O)C(c1ccccc1)C1CCCCN1 (configuration not stated),0.846%
12,COc1ccc2c(c1OC)CN1CCc3cc4c(cc3C1C2)OCO4 (configuration not stated),-0.698% [at 35.3 µM]
13,C=C(C)CN(CC)c1c([N+](=O)[O-])cc(C(F)(F)F)cc1[N+](=O)[O-],1.29%
14,Nc1c(Br)cc([N+](=O)[O-])cc1[N+](=O)[O-],0.746%
15,Nc1cnn(-c2ccccc2)c(=O)c1Cl,-3.35%
16,CCCSC(=O)N(CCC)CCC,-0.526%
17,NC(=O)O,-7.53%
18,C#C[C@]1(O)C=C[C@H]2[C@@H]3CCC4=CC(=O)CC[C@@H]4[C@H]3CC[C@@]21CC,0.901% [at 35.3 µM]
19,COc1ccc(C(=O)N2CCCC2=O)cc1,-1.21% [at 35.3 µM]
20,ClC(Cl)C(Cl)Cl,-0.803%
21,O=[N+]([O-])c1ccc(CBr)cc1,-0.127%
22,CCN(CC)C(=O)[C@@H]1C=C2c3cccc4[nH]cc(c34)C[C@H]2N(C)C1,9.14% [at 200 µM]
23,COC(=O)C1=CCCN(C)C1,2.98% [at 35.3 µM]
24,CNNC,1.45%
25,CNC(=O)Oc1c(C(C)(C)C)cc(C)cc1C(C)(C)C,1.51%
26,CCC#N,-7.48%
27,O=[N+]([O-])c1ccc2c3c(cccc13)CC2,2.02%
28,CC1CCCCC1NC(=O)Nc1ccccc1 (configuration not stated),-7.18%
